Measured values from ChEMBL document CHEMBL3988442, “University of Dundee, Small-Polar-MMV Screening Library” (2021).

Molecular target: T1, Arginase-2, mitochondrial (Homo sapiens) (UniProt P78540)
T1 sequence (whole entry): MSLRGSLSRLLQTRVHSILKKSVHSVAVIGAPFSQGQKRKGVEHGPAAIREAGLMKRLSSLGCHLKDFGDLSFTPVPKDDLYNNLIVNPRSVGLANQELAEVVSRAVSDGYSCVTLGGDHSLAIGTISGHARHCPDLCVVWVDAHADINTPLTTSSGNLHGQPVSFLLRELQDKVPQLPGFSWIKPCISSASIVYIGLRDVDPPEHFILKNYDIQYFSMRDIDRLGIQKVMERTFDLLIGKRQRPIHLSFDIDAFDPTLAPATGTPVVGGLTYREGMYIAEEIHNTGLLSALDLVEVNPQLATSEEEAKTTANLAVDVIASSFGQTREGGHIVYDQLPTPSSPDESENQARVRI
Experiment: in vitro enzyme assay to detect the production of urea directly proportional to the activity of Arginase II
Type: functional
Parameters: scale not given: in the data most compounds retested in dose-response had high values
Details: 30 µM

**Q.** How did the Percent Effect turn out when `CCc1cc(CNC(=O)N2CCN(c3nc(C)c(C)s3)CC2)on1` was run?
**A.** 3.78%

**Q.** Which Percent Effect does the source give for `COc1ccc(C)cc1C(C(=O)O)N1CCN(Cc2ccccn2)CC1` (stereo not given) here?
**A.** 4.87%

**Q.** For `CC1=Nc2c(c(=O)[nH]n2C2CCCC2)C(c2cccnc2)S1` (stereo not given), which Percent Effect is on record?
**A.** 7.03%

**Q.** `CCN1CCC(NC(=O)c2ccc(F)cc2I)CC1` was tested. Which Percent Effect did it give?
**A.** -1.62%

**Q.** For `COc1ccccc1Oc1ncccc1CNC(=O)C(C)CN` (stereo not given), which Percent Effect is on record?
**A.** 11.3%

**Q.** How did the Percent Effect turn out when `COc1ccccc1Oc1ncccc1CNC(=O)[C@@H](N)CCO` was run?
**A.** -12.4%

**Q.** `Cc1cc(NC(=O)C2CN(Cc3ccccc3)CCO2)ccn1` (stereo not given) was tested. Which Percent Effect did it give?
**A.** 3.78%

**Q.** `Fc1ccc(CNCc2nnc3n2CC(C(F)(F)F)CC3)c(F)c1` (stereo not given) was tested. Which Percent Effect did it give?
**A.** 8.11%

**Q.** `Cc1cc(C)n(C2CN(Cc3noc(C4CC4)n3)C2)n1` was tested. Which Percent Effect did it give?
**A.** 8.11%

**Q.** With `CC1=Nc2c(c(=O)[nH]n2C2CCCC2)C(c2ccc(O)cc2)S1` (stereo not given) as the compound, how does the Percent Effect read?
**A.** 5.95%

**Q.** `COCc1ccc(C(=O)N(CCC#N)Cc2ccccn2)cc1` was tested. Which Percent Effect did it give?
**A.** 0.54%

**Q.** With `COc1ncccc1CNC(=O)N(Cc1ccccc1F)C1CC1` as the compound, how does the Percent Effect read?
**A.** 5.95%

**Q.** `Cc1ncsc1C(=O)N1CCCC(c2nccn2Cc2cscn2)C1` (stereo not given) was tested. Which Percent Effect did it give?
**A.** 10.3%

**Q.** With `Cc1nc(NCC2CC2)nc2c1COCC21CCN(CC(=O)N(C)C)C1` (stereo not given) as the compound, how does the Percent Effect read?
**A.** 4.87%

**Q.** How did the Percent Effect turn out when `CC[C@@H](NC(C)=O)C(=O)NCc1cccnc1Oc1ccccc1OC` was run?
**A.** 4.87%

**Q.** With `CN1CCC(N(Cc2ccccc2F)C(=O)NCc2ccncc2)CC1` as the compound, how does the Percent Effect read?
**A.** 5.95%

**Q.** How did the Percent Effect turn out when `Cc1cccc(C(=O)N2CCCC(c3nccn3Cc3cscn3)C2)n1` (stereo not given) was run?
**A.** 9.19%

**Q.** `CCCn1c(NCCc2ccccc2)nc2c(C)nn(C)c2c1=O` was tested. Which Percent Effect did it give?
**A.** 1.62%

**Q.** Which Percent Effect does the source give for `CC1CCN(S(=O)(=O)c2cccn(CC(=O)NC(C)(C)C)c2=O)CC1` here?
**A.** 8.11%

**Q.** How did the Percent Effect turn out when `O=c1[nH]c2c(c(=O)n1C1CCCCC1)CCC2Nc1ccc(Cl)cc1` (stereo not given) was run?
**A.** -2.7%
